Screens deposited in PubChem by several laboratories.
BCLXL inh: inhibitors of human Bcl-xL. Q07817. GST-Bcl-xL / FITC-Bim BH3 peptide fluorescence polarization. 320,000 compounds, 0.7% hits. inhibition, % at 10.9 µM. AID 2129;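 active means inhibition above the mean of all tested compounds plus 3 SD, cutoff set per campaign, cut at about 30% in these data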;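 further: 0% = DMSO wells and 100% = unlabeled Bim-BH3 peptide competitor; inhibitors lower millipolarization by displacing the labeled peptide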
Target sequence (Q07817 whole entry, looked up): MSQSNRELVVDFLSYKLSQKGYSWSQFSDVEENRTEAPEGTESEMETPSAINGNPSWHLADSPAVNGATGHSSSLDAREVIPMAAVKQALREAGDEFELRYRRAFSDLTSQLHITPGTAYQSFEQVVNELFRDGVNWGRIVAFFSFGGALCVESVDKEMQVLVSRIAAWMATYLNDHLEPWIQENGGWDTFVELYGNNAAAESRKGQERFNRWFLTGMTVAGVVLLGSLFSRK
Mcl1 Bid PPI: disrupts binding of human Mcl-1 to Bid peptide. Q07820. TR-FRET Mcl-1/Bid-Dy647 peptide binding, 1536-well. inhibition, % at 21.7 µM. 220,000 compounds, 0.97% hits. AID 1021;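 active means compounds that cut the binding signal by more than half at the single screening dose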;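 further: His-tagged Mcl-1 with europium anti-His antibody binding Bid BH3 peptide; 0% = Mcl-1 plus peptide wells and 100% = peptide-only wells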
Target sequence (Q07820 whole entry, looked up): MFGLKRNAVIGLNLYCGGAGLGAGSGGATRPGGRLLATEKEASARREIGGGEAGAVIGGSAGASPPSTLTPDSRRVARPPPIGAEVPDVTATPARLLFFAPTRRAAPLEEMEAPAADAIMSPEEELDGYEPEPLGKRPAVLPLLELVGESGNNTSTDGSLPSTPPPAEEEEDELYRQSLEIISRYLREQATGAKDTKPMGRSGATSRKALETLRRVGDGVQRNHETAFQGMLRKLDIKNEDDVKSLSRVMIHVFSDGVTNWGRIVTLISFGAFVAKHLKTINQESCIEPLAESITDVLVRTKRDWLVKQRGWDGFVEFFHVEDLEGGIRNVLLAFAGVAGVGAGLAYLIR
GLD-1 TGE inh: GLD-1-TGE RNA interaction inhibition (C. elegans) | 320,000 compounds, 0.44% hits | Q17339 | AID 2280 | inhibition, % at 5.96 µM | purified GLD-1 + fluorescein TGE RNA, fluorescence polarization;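 active means percent inhibition above a per-plate cutoff, the plate mean of test compounds plus 3 SD, cut at about 30% in these data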;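 further: 0% = DMSO wells with GLD-1 and probe and 100% = wells lacking GLD-1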
MCL1-BIM inh: disrupts human MCL1 binding to BIM-BH3 peptide; 320,000 compounds, 0.68% hits; inhibition, % at 10.9 µM; GST-MCL1 / FITC-Bim-BH3 fluorescence polarization; AID 2057; Q07820;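 active means inhibition above the mean inhibition of all tested compounds plus 3 SD, set per campaign, cut at about 40% in these data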;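 further: 0% = DMSO wells and 100% = unlabeled Bim-BH3 peptide control; higher means more loss of mP so more displacement of Bim peptide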
Mcl-1 Bim block: disrupts Bim peptide binding to human Mcl-1. Q07820. Bead-based flow cytometry, Bim peptide-Mcl-1 binding. inhibition, % at 10 µM. 190,000 compounds, 0.1% hits. AID 1009; in the data active means inhibition above about 40%;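 further: 0% = no compound tracer wells and 100% = peptide blocker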
Mcl1 Noxa PPI: Mcl-1/Noxa interaction inhibition. TR-FRET Mcl-1/Noxa peptide binding, 2 h. 220,000 compounds, 1.5% hits. AID 1022. Q07820. inhibition, % at 21.7 µM;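 active means compounds that cut the protein-peptide binding signal by more than 50% relative to plate controls in a single-dose test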;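 further: His-tagged Mcl-1 with rhodamine Noxa BH3 peptide and terbium anti-His antibody; 0% = Mcl-1 plus Noxa peptide wells and 100% = peptide-only wells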
* marks the source's active call; other numbers are inactive results; · = no result shown. Hits are enriched below; roughly 2.3% of the tested compounds scored in any of these assays.

SMILES	BCLXL inh	Mcl1 Bid PPI	GLD-1 TGE inh	MCL1-BIM inh	Mcl-1 Bim block	Mcl1 Noxa PPI
O=S(=O)(c1ccc2ccccc2c1)N1CCN(c2ccc(O)cc2)CC1	·	·	6	·	·	·
O=C(c1ccco1)N1CCN(C(c2ccc(F)cc2)c2nnnn2Cc2cccs2)CC1 (centres undefined)	5	62*	5	3	-3	25
CCN1CC=C2C(C#N)=C(N)C(C#N)(C#N)C(CCc3ccccc3)C2C1 (centres undefined)	155*	-29	110*	183*	0	-13
Cc1ccc(NC(=O)c2cc(N3C(=O)C=CC3=O)ccc2Cl)cc1C	15	7	-9	15	-11	77*
O=c1oc(-c2ccccc2)nc2sc3c(c12)CCC3	10	-25	4	29	0	60*
CC(C)(C)c1cc(C(c2cccnc2)N2CCN(CCO)CC2)cc(C(C)(C)C)c1O (centres undefined)	4	55*	12	11	-11	42
Cc1ccc(C(=O)OCC(=O)N(CC(C)C)c2c(N)n(Cc3ccccc3)c(=O)[nH]c2=O)cc1[N+](=O)[O-]	0	·	-3	-3	·	·
CC(=O)c1sc(NC(=O)CCN2C(=O)c3ccccc3C2=O)nc1C	1	·	-5	0	·	·
Nc1nonc1N/N=C\c1ccccc1	1	-2	3	1	·	-12
O=C(NCc1ccco1)c1ccc2c(=O)n(Cc3ccco3)c(SCC(=O)N3CCCC3)nc2c1	4	0	-2	17	-2	54*
CCOCCCN(C(=O)c1snc(C(N)=O)c1N)C(C(=O)NC1CCCC1)c1ccc(F)cc1 (centres undefined)	-3	·	-2	1	·	·
O=C(CNC(=O)C(c1ccccc1)c1ccccc1)N/N=C/c1cccnc1	-4	-3	-2	-4	·	95*
CCc1ccc[n+](-c2[nH]c(=O)sc2/C=N/N=C(\N)[O-])c1	3	-29	4	0	·	13
Cc1ccc(S(=O)(=O)N(C(=O)c2ccncc2)c2ccc(OC(=O)c3ccncc3)c3ccccc23)c(C)c1	8	-54	22	4	-3	50
CC1C(=O)N2CCCc3cc(NC(=O)CC(C)(C)C)cc1c32 (centres undefined)	5	·	-4	2	·	·
O=C(/C=C/Nc1cccc(F)c1)c1ccco1	-1	87*	2	2	-2	-3
C[C@@H]1COC(=O)[C@H](NC(=O)OCC2c3ccccc3-c3ccccc32)C/C=C\C[C@@H](CC(=O)N[C@H](CO)Cc2ccccc2)C(=O)N1	·	·	-8	·	·	·
CC(=O)c1cccc(NC(=O)C(C)OC(=O)CN2C(=O)NC(C)(C)C2=O)c1 (centres undefined)	1	·	0	2	·	·
N#Cc1c(NC(=O)/C=C/C(=O)O)sc2c1CCN(Cc1ccccc1)C2	-45	·	-56	-72	·	·
Fc1ccc(Cn2nnnc2C(c2ccc(Cl)cc2)N2CCSCC2)cc1 (centres undefined)	6	14	7	8	43*	11
CN1c2ccccc2C(C)(C)C12C=Nc1c(ccc3ccccc13)O2 (centres undefined)	34*	-13	9	43*	0	13
COC(=O)c1ccc(NC(=O)CSc2ccc(-c3ccccn3)nn2)cc1	1	·	2	7	·	·
CCN(CC)CCn1c2c(c(SCC(=O)Nc3ccccc3Cl)nc1=O)CCC2	-7	·	2	-5	·	·
CCCCC1(C)OC(=O)C(=Cc2ccc(-c3ccc(Cl)c(C(=O)O)c3)o2)C(=O)O1 (centres undefined)	5	-1	-6	1	·	28
Cc1ccc(S(=O)(=O)CCSc2cccc(C(=O)Nc3ccccc3C(=O)O)c2)cc1	15	-10	-3	22	-1	68*
SMILES	BCLXL inh	Mcl1 Bid PPI	GLD-1 TGE inh	MCL1-BIM inh	Mcl-1 Bim block	Mcl1 Noxa PPI
O=C(CN1CCN(C(=O)c2ccco2)CC1)N1CCc2[nH]c3ccccc3c2C1	36*	-23	-17	30	·	9
COc1ccc(Cl)cc1NS(=O)(=O)c1c(C)nc2sccn2c1=O	4	·	1	1	·	·
CCOc1ccc(C(C)=O)cc1N1C(=O)C2C3C=CC(C3)C2C1=O (centres undefined)	-1	-10	2	5	0	14
Fc1cccc(CSc2ccc(-c3ccco3)nn2)c1	12	0	7	19	-8	7
COc1cc(C(c2nnnn2C2CCCC2)N2CCc3ccccc3C2)ccc1O (centres undefined)	5	9	2	11	0	77*
CCOC(=O)c1c(C)[nH]c(C)c1S(=O)(=O)N1CCN(c2cccc(C)c2)C(C)C1 (centres undefined)	11	·	2	1	·	·
Cc1ccsc1/C=N/Nc1ccc(F)cc1F	-2	·	2	-2	·	·
Cc1ccc(S(=O)(=O)n2c3ccc(F)cc3c3nc(C)sc32)cc1	5	-24	6	15	-29	-1
COc1ccc(OC)c(-c2cc(C(=O)N/N=C/c3ccc(F)cc3)c3ccccc3n2)c1	9	·	-2	5	·	·
Oc1ccccc1N=Cc1c(O)ccc2oc3c(c12)CCCC3	14	-9	38*	15	·	29
COc1ccc(C(=O)CSc2nnc(-c3ccco3)c(-c3ccco3)n2)cc1	·	54*	·	·	1	90*
O=C(NCc1nc(-c2ccc(Cl)cc2)no1)c1ccc2c(c1)OCO2	4	·	4	0	·	·
O=C(NCc1cccc(Cl)c1)c1cnccn1	45*	-10	25	46*	-3	23
CCOC(=O)CNc1nc(C(C)(C)C)nc2c1nnn2Cc1ccccc1	3	·	-2	2	·	·
CCOc1ccc(CN2CCNC(=O)C2CC(=O)NCCc2ccccn2)cc1 (centres undefined)	14	-17	12	8	-2	9
COc1ccc(C(=O)NC2CC2)cc1OC1CCN(C(C)CSC)CC1 (centres undefined)	31*	·	15	27	·	·
CCOC(=O)c1ccccc1Nc1cc(C)nc2nc(C)nn12	1	-16	2	1	0	58*
Cc1ccc(C)c(S(=O)(=O)C(C#N)c2nc3ccccc3nc2N2CCOCC2)c1 (centres undefined)	13	6	12	13	-7	21
COC(=O)c1sc2ccccc2c1N	4	-24	-10	4	-4	10
Cc1nc(SCC(=O)Nc2cc(Cl)ccc2[N+](=O)[O-])nc(C)c1C	0	95*	2	4	-5	8
O=C(Nc1nc2c(F)cc(F)cc2s1)C1CC(=O)N(Cc2ccco2)C1 (centres undefined)	9	-20	5	13	·	59*
Cc1nn(CC(=O)Nc2ccc3c(c2)nc2n3CCN(C3CCCCC3)C2)c(=O)c2ccccc12	16	-7	0	27	2	70*
Nc1c2c(nc3ccccc13)N(C1CCCCC1)CC2	7	7	-1	8	0	39
